Hits are enriched below; roughly 9.3% of the tested compounds scored in any of these assays.
NPC1 prom act: activates the NPC1 promoter; Huh7 NPC1 promoter luciferase reporter, 24 h; actives 2.4% (n = 320,000); Potency, µM (top dose mostly 9.22 µM), for inactives: at the top dose activation, hits mostly activators; AID 485313; further: % of control where 0% means no effect; nearly all actives have a fitted effect of over 60% in size
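Huh7 cells stably carrying NPC1 promoter–luciferase, plated in Opti-MEM with 10% FBS for 2 h, were exposed to compound in DMSO for 24 h at 37 °C; luciferase reagent was added for 10 min and luminescence read.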
FLuc modulator: inhibits or activates purified firefly luciferase, miR-21 counter-screen; P08659; purified FLuc, Km substrates, luminescence inhibition; Potency, µM (top dose mostly 57.5 µM), for inactives: at the top dose activity change, negative = inhibition, most hits filed as inhibitors; actives 6.9% (n = 360,000);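 further: plate controls were vehicle for no effect and reference inhibitor for full effect; nearly all actives have a fitted effect of over 55% in size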
Target sequence (P08659 whole entry, looked up): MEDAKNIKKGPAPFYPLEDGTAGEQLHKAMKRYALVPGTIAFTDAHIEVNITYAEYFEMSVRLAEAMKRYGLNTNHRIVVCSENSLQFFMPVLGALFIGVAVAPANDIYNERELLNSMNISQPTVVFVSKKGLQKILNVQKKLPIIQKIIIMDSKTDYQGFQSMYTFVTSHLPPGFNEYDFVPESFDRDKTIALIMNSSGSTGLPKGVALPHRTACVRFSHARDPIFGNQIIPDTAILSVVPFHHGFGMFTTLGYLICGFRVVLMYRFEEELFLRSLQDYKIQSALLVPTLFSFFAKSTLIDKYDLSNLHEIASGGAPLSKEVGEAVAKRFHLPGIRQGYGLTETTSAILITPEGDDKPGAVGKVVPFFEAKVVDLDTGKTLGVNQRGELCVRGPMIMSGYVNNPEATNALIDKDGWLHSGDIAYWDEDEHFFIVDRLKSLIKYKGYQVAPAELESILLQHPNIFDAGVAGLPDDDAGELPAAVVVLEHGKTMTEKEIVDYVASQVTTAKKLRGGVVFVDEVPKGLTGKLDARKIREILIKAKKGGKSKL
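Purified P. pyralis luciferase, 10 nM final, with Km-level 10 uM D-luciferin and 10 uM ATP in 50 mM Tris acetate pH 7.5, 10 mM Mg acetate, 0.01% Tween-20, 0.05% BSA; 6-point qHTS titration about 60 µM downward; luminescence read.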
SMN2 splice up: increases expression of the SMN2 splice variant; HEK293 SMN2-luciferase splicing reporter, luminescence, 30-36 h; Potency, µM (doses to about 46.1 µM), inactives show top-dose activity change, positive = activation, most hits filed as activators; actives 2.8% (n = 210,000); further: % of control where 0% means no effect; nearly all actives have a fitted effect of over 55% in size
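HEK293 cells carry an SMN2 […]–luciferase reporter in which exon 7 inclusion puts luciferase in frame. Cells were plated 10-12 h before compound addition, then incubated 30-36 h at 37C. ONE-Glo luminescence was read; sodium butyrate at 4.5 mM final served as control.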
Rab9 prom act: activates the Rab9 promoter | Huh7 Rab9 promoter-luciferase reporter, luminescence, 24 h | actives 2.8% (n = 320,000) | Potency, µM (doses to about 9.22 µM), for inactives: top-dose activation, negative = inhibition, usual class: activators; further: % of control where 0% means no effect; nearly all actives have a fitted effect of over 60% in size
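Huh7 cells stably carrying Rab9 promoter–luciferase reporter, plated 1500 cells/well, compound added after 2 h and incubated 24 h at 37 °C; luciferase luminescence then read after 10 min with detection reagent.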
ELG1 genotoxic: induces genotoxicity in HEK293T cells with luciferase-tagged ELG1. HEK293T ELG1-luciferase reporter, luminescence, 16 h. Potency, µM (titrated, usually from 46 µM), for inactives: top-dose activity change, positive = activation, most hits filed as activators. actives 1.3% (n = 330,000); further: % of control where 0% means no effect; nearly all actives have a fitted effect of over 60% in size
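Screening used a luciferase reporter fused to human ELG1 in HEK293T cells. Luminescence was read on a CCD plate imager after 16 hr exposure and 30 min ONE-Glo incubation.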
ELG1 repair inh: ELG1-dependent DNA repair inhibition; actives 2.3% (n = 330,000); HEK293T ELG1-luciferase reporter, luminescence, 16 h; DNA damage induced by 5-fluorouridine; Potency, µM (series often up to 46.1 µM), for the others: at the top dose activity change, negative = inhibition, usual class: inhibitors; further: on the % scale 0 is the no-effect control and ±100 the full control effect; nearly all actives have a fitted effect of over 55% in size
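Cells (2,000 per well) received 5-fluorouridine plus test compound or DMSO and were incubated 16 hr at 37 °C, 5% CO2. Luciferase activity was read by luminescence 30 min after ONE-Glo addition; signal suppression marked inhibition of damage-induced ELG1 function.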
The depositor's hits bear a star; [ ] = remark or other dose. The call rests on the fitted dose curve; in most records, active means well fitted curve in the direction sought with a large enough effect; inconclusive means small, poorly fitted or top-dose-only effect, or another doubt; inactive means no such curve, though single readings can be large; an effect the other way counts as inactive or inconclusive. Potency means the concentration at half of the fitted maximal effect.

Screening FC(F)(F)c1cnc(-c2cnc(-c3ccncc3)nc2)c(Cl)c1 returned NPC1 prom act inconclusive, FLuc modulator inconclusive, SMN2 splice up 24%, Rab9 prom act 3.2µM*, ELG1 genotoxic 2% and ELG1 repair inh inconclusive.
Screening CCN(CC)C(=O)Cn1c(=O)n(-c2ccc(Cl)cc2)c(=O)c2c3c(sc21)CCC3 returned FLuc modulator -1% and SMN2 splice up -9%.
`N#C/C(=N\Nc1ccc(Cl)cc1)C(=N)N1CCCCCC1` gave NPC1 prom act 0.4µM*, FLuc modulator 0.95µM*, SMN2 splice up 3.5µM*, Rab9 prom act 0.32µM*, ELG1 genotoxic 1.8µM* and ELG1 repair inh inconclusive.
C/C(=N\Nc1ccc(C(=O)O)cc1)c1ccc2c(c1)Nc1ccccc1S2 was read as NPC1 prom act inconclusive, FLuc modulator 2.1µM*, Rab9 prom act inconclusive, ELG1 genotoxic 11% and ELG1 repair inh inconclusive.
Screening COc1ccc(-c2csc(NC(=O)Nc3ccccc3)n2)cc1 returned NPC1 prom act 0%, FLuc modulator -3%, Rab9 prom act -2%, ELG1 genotoxic 0% and ELG1 repair inh -1%.
`O=C(/C=C/c1ccc(Br)cc1)c1ccc(NC(=O)c2ccco2)cc1` gave NPC1 prom act 1%, FLuc modulator inconclusive, SMN2 splice up 3%, Rab9 prom act 11%, ELG1 genotoxic 1% and ELG1 repair inh inconclusive.
`O=C(c1cccc(S(=O)(=O)N2CCCC2)c1)N1CCN(c2ncccn2)CC1` gave NPC1 prom act -2%, FLuc modulator 3%, SMN2 splice up -8%, Rab9 prom act 1%, ELG1 genotoxic 1% and ELG1 repair inh 8%.
`CC(=O)Nc1ccc(C(=O)Nc2ccc3c(c2)OCCO3)cc1` gave NPC1 prom act -2%, FLuc modulator 15µM*, Rab9 prom act 5%, ELG1 genotoxic inconclusive and ELG1 repair inh inconclusive.
Screening CC(=O)c1cccc(-n2nnnc2SCC(=O)Nc2cccc(NC(=O)c3ccco3)c2)c1 returned NPC1 prom act 12%, FLuc modulator inconclusive, SMN2 splice up -5%, Rab9 prom act 13%, ELG1 genotoxic -11% and ELG1 repair inh 18µM*.
For COc1cc2[nH]c3c(N4CCN(c5ccccn5)CC4)ncnc3c2cc1OC the results were NPC1 prom act -13%, FLuc modulator 13µM*, SMN2 splice up -39%, Rab9 prom act 5%, ELG1 genotoxic -5% and ELG1 repair inh inconclusive.
Screening COc1ccc(N=C/C=C2\C=C(c3ccccc3)OC(C)(C)O2)cc1 returned NPC1 prom act -1%, FLuc modulator inconclusive, SMN2 splice up inconclusive, Rab9 prom act 3%, ELG1 genotoxic -7% and ELG1 repair inh inconclusive.
CCc1ccc(C2CC(=O)Nc3c2c(=O)n(C)c2ncnn32)cc1 (centres undefined) was read as FLuc modulator -7% and SMN2 splice up -14%.
COc1ccc(-c2noc(-c3ccccc3C(=O)Nc3cccc(OC)c3)n2)cc1 was read as NPC1 prom act 5%, FLuc modulator 11µM*, SMN2 splice up -35%, Rab9 prom act -2%, ELG1 genotoxic -1% and ELG1 repair inh inconclusive.
For COc1ccc(CC(=O)N/N=C/C=C/c2ccc3c(c2)OCO3)cc1OC the results were NPC1 prom act 1%, FLuc modulator -6%, Rab9 prom act 0%, ELG1 genotoxic 3% and ELG1 repair inh inconclusive.
`COc1ccc(CCNS(=O)(=O)CCNC(=O)c2ccc3c(c2)OCO3)cc1OC` gave NPC1 prom act -1%, FLuc modulator 3%, Rab9 prom act -3%, ELG1 genotoxic -2% and ELG1 repair inh inconclusive.

Source: PubChem
